This is an account of results in PubChem BioAssay (NCI).

The panel holds about 83,000 compounds, 20% with a hit somewhere; the sample as a whole holds those more often.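 Assay: single dose, 48 h. Readout: percent growth (0 = no net growth; negative = cell death). Active: <10.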 Values without a mark were called inactive. The source made the active and inactive calls.

Some test systems named below: NCI-H23 lung; NCI-H226 lung; NCI-H322M lung; HOP-62 NSCLC; NCI-H460 lung; HOP-92 NSCLC; NCI-H522 lung; A549/ATCC NSCLC; 786-0 renal; DU-145 prostate; K-562 leukemia; MALME-3M melanoma; MDA-MB-231 breast; RXF 393 renal; SF-268 CNS; SF-295 CNS; SF-539 CNS; UACC-257 melanoma; M14 melanoma; COLO 205 colon.
Holding throughout (test): NCI-60 one-dose screen, 48 h (100 = growth as untreated, 0 = no growth, -100 = all killed)
What all share (details): 10 µM unless noted

Take `Cn1/c(=N/NC(N)=S)ccc2ccccc21`: the growth in the test on NCI-H23 lung is 94.9%; with NCI-H226 lung, 88.9%; in the test on NCI-H322M lung, 82.4%; in the test on HOP-62 NSCLC, 98.6%; in the test on NCI-H460 lung, 108%; in the test with HOP-92 NSCLC, 109%. In addition, the growth in the test on NCI-H522 lung is 88.9%; with A549/ATCC NSCLC, 97.7%; in the test with 786-0 renal, 104%; in the test on DU-145 prostate, 103%; in the test on K-562 leukemia, 46.4%; with MALME-3M melanoma, 90.8%. For the same compound, the growth was 87.7% in the test with MDA-MB-231 breast; 102% in the test with RXF 393 renal; 91.8% in the test on SF-268 CNS; 89.5% in the test with SF-295 CNS; 97.8% in the test with SF-539 CNS; 70% in the test with UACC-257 melanoma. Moreover, in the test on M14 melanoma, the growth was 86.4%.

Consider `Cn1c(COC(=O)N2CCCCC2)nc2c(N3CCOCC3)nc(-c3ccccc3)nc21`, for which the growth with NCI-H23 lung was -75.9% (active); in the test on NCI-H226 lung it was -60.8% (active); in the test with NCI-H322M lung it was 37.4%; with HOP-62 NSCLC, -31.3% (active); in the test on NCI-H460 lung, -55.9% (active); in the test on HOP-92 NSCLC, -64.7% (active). Besides, the growth was -53.2% (active) in the test on NCI-H522 lung; -39.7% (active) in the test on A549/ATCC NSCLC; -75.1% (active) with 786-0 renal; -87% (active) in the test on DU-145 prostate; 3.43% (active) with K-562 leukemia; -85.2% (active) in the test with MALME-3M melanoma. In addition, the growth was -71.6% (active) with MDA-MB-231 breast; -78.5% (active) in the test with SF-268 CNS; 21.6% with SF-295 CNS; -91.9% (active) in the test on SF-539 CNS; -76.3% (active) in the test on UACC-257 melanoma; -59.8% (active) in the test on M14 melanoma.

As to `CCOC(=O)c1ccc(Nc2ccnc(SCC(=O)c3ccc(C#N)cc3)n2)cc1`, the growth was 79.9% in the test on NCI-H23 lung; 61.4% in the test on NCI-H226 lung; 90.5% in the test on NCI-H322M lung; 63.4% with HOP-62 NSCLC; 90.5% in the test with NCI-H460 lung; 105% in the test with HOP-92 NSCLC. For the same compound, the growth with NCI-H522 lung was 27%; in the test on A549/ATCC NSCLC, 60.6%; in the test on 786-0 renal, 78.4%; in the test on DU-145 prostate, 79.4%; in the test on K-562 leukemia, 50.6%; with MALME-3M melanoma, 80.9%. Besides, the growth in the test with MDA-MB-231 breast is 81.2%; in the test with SF-268 CNS, 78%; in the test with SF-295 CNS, 76.2%; in the test on SF-539 CNS it was 83%; in the test on UACC-257 melanoma, 77.7%; with M14 melanoma, 50.5%.

Take `N#CSCC1CC(O)(c2ccccc2)C(c2ccccc2)C(c2ccc(F)cc2)O1` (stereo unspecified): the growth in the test with NCI-H226 lung was 63.1%; in the test on NCI-H322M lung it was 60.4%; in the test on HOP-62 NSCLC it was 60.3%; with NCI-H460 lung, 25.2%; in the test on HOP-92 NSCLC, 1.42% (active); in the test with NCI-H522 lung, 25.2%. Also, the growth is 63.1% in the test with A549/ATCC NSCLC; 3.08% (active) in the test with 786-0 renal; 22.1% in the test with COLO 205 colon; -4.17% (active) in the test with DU-145 prostate; 12.6% in the test with K-562 leukemia; -10.9% (active) with MALME-3M melanoma. Besides, the growth is -4.68% (active) in the test with MDA-MB-231 breast; 25.9% in the test with RXF 393 renal; 29.9% in the test with SF-268 CNS; 52.9% in the test on SF-295 CNS; 40.5% with SF-539 CNS; 60.1% in the test with UACC-257 melanoma. For the same compound, the growth with M14 melanoma was -2.19% (active).

Turning to `Cc1cccc(Oc2ccc(Nc3ncnc4ccc(NC(=O)CN(C)C)cc34)cc2Cl)c1`, the growth with NCI-H23 lung is 78.4%; in the test on NCI-H226 lung, 93.1%; with NCI-H322M lung it was 17.4%; in the test on HOP-62 NSCLC, 59.3%; with NCI-H460 lung, 0.249% (active); with HOP-92 NSCLC it was 23.5%. The growth is 30% in the test with NCI-H522 lung; 40.4% with A549/ATCC NSCLC; 47.9% in the test on 786-0 renal; 34.5% in the test on DU-145 prostate; -8.94% (active) in the test on K-562 leukemia; 25.9% with MALME-3M melanoma. The growth in the test on MDA-MB-231 breast was 41.1%; with SF-268 CNS it was 54.8%; in the test with SF-295 CNS, 58.4%; with SF-539 CNS, 59.9%; with UACC-257 melanoma it was 81.8%; with M14 melanoma, -77.1% (active).

`O=C1NC(=S)NC(=O)C1=Cc1cccc(C=C2C(=O)NC(=S)NC2=O)c1`: the growth is 102% with NCI-H23 lung; 98.8% in the test on NCI-H226 lung; 110% in the test with NCI-H322M lung; 104% in the test on HOP-62 NSCLC; 104% in the test on NCI-H460 lung; 116% in the test on HOP-92 NSCLC. The growth is 93.1% in the test with NCI-H522 lung; 108% in the test on A549/ATCC NSCLC; 12.2% with 786-0 renal; 110% with DU-145 prostate; 102% with K-562 leukemia; 109% in the test with MALME-3M melanoma. Moreover, the growth with MDA-MB-231 breast is 108%; in the test with SF-268 CNS, 103%; in the test on SF-295 CNS, 108%; in the test on SF-539 CNS, 99.9%; in the test with UACC-257 melanoma it was 102%; with M14 melanoma, -58.6% (active).

For `Clc1nc(Nc2ccccc2)nc(Nc2ccccc2)n1`, the growth is 103% in the test on NCI-H23 lung; 91.2% in the test on NCI-H226 lung; 96.3% in the test with NCI-H322M lung; 81.5% in the test on HOP-62 NSCLC; 109% in the test with NCI-H460 lung; 77.9% in the test with HOP-92 NSCLC. Besides, the growth was 83.8% in the test with NCI-H522 lung; 104% with A549/ATCC NSCLC; 84.4% in the test on 786-0 renal; 101% in the test on DU-145 prostate; 111% in the test with MALME-3M melanoma; 88.8% with MDA-MB-231 breast. The growth was 117% with RXF 393 renal; 103% in the test with SF-268 CNS; 100% with SF-295 CNS; 100% with SF-539 CNS; 130% in the test with UACC-257 melanoma; 118% with M14 melanoma.

With `CNC(=O)NCC1OC(n2cnc3c(NC(=O)Nc4ccccc4)ncnc32)C(O[Si](C)(C)C(C)(C)C)C1O[Si](C)(C)C(C)(C)C` (stereo unspecified), the growth in the test on NCI-H226 lung was 49%; in the test with NCI-H322M lung, 87.3%; in the test with HOP-62 NSCLC it was 61.7%; with NCI-H460 lung it was -6.74% (active); in the test with HOP-92 NSCLC it was -2.68% (active); in the test with NCI-H522 lung, 46.2%. Further, the growth in the test on A549/ATCC NSCLC was 23%; in the test on 786-0 renal, 16.5%; in the test with COLO 205 colon it was -100% (active); with DU-145 prostate, 52.2%; in the test with K-562 leukemia, 34.5%; in the test with MALME-3M melanoma, 48.9%. Also, the growth is 37.7% in the test on MDA-MB-231 breast; -37% (active) with RXF 393 renal; 36% in the test on SF-268 CNS; 45.1% with SF-295 CNS; 33.4% with SF-539 CNS; 42.8% with UACC-257 melanoma.
